What all share (assay): DAPPL (digital affinity profiling via proximity ligation, sequencing); 10 mM Tris-HCl pH 7.5, 50 mM NaCl, 1 mM DTT, 4% glycerol, room temperature, 30 min; GST-TFs on glutathione beads, 16-mer random dsDNA library, 0.1% formaldehyde crosslink after washing; high values mean tight binding
The target in experiment [1] is T1, FLI1 (Homo sapiens, UniProt Q01543 1-452).
T1 sequence: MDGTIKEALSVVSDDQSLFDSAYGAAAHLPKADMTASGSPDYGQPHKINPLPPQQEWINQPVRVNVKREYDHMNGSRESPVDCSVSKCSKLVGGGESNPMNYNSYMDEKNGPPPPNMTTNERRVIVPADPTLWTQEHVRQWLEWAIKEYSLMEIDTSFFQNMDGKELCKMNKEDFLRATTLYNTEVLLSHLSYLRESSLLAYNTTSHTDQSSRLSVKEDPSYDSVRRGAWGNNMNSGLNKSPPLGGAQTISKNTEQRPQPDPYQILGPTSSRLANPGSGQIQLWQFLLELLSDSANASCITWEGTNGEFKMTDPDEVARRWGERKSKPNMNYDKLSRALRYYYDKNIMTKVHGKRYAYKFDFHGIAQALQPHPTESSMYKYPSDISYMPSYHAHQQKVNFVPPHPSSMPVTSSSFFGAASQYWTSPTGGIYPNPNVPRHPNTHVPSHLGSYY
Particulars: protein: recombinant; tags: N-terminal GST; dsDNA, one strand shown. Summed up:
(§1)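 Each value of binding signal is a hexamer's read frequency for a factor divided by the same hexamer's frequency in the tag-only sample. Barcoded, bead-captured GST fusions of human transcription factors made in yeast were pooled with that sample and incubated with 200 nmole of a random double-stranded 16-mer DNA library in Tris/NaCl/DTT/glycerol buffer at room temperature for 30 min. Washing, 0.1% formaldehyde crosslinking, proximity ligation, PCR and Illumina NextSeq500 sequencing followed.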

Experiment [2] has as its target T2, ELK1 (Homo sapiens, UniProt P19419 1-428).
T2 sequence: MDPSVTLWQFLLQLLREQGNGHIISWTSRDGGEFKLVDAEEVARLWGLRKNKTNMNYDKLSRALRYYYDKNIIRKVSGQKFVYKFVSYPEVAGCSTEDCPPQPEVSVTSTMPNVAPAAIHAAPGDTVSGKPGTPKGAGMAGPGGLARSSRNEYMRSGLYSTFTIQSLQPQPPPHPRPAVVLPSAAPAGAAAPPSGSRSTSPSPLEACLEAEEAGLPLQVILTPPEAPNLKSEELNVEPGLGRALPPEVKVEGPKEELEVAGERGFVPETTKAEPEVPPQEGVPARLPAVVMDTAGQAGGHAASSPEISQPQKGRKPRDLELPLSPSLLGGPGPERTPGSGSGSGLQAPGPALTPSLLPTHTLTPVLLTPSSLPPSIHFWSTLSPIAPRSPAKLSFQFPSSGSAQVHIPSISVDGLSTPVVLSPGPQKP
Particulars: protein: recombinant; tags: N-terminal GST; dsDNA, one strand shown. Summed up: as §1

In experiment [3] the target is T3, GABPA (Homo sapiens, UniProt Q06546 1-454).
T3 sequence: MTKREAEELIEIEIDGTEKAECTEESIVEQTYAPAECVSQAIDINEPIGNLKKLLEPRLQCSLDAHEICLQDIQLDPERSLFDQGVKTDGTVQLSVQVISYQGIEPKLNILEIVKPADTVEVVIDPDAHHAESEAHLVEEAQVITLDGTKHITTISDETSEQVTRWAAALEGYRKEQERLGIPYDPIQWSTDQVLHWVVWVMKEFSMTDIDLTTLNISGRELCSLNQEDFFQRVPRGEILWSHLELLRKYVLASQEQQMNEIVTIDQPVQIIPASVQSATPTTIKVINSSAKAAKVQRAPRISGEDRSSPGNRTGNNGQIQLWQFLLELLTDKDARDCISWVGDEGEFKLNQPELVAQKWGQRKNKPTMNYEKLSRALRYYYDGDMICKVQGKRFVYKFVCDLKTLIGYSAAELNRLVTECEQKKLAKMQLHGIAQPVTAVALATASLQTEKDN
Particulars: protein: recombinant; tags: N-terminal GST; dsDNA, one strand shown. The method in brief:
as §1

Experiment [4] concerns the target T4, ERG (Homo sapiens, UniProt P11308 1-479).
T4 sequence: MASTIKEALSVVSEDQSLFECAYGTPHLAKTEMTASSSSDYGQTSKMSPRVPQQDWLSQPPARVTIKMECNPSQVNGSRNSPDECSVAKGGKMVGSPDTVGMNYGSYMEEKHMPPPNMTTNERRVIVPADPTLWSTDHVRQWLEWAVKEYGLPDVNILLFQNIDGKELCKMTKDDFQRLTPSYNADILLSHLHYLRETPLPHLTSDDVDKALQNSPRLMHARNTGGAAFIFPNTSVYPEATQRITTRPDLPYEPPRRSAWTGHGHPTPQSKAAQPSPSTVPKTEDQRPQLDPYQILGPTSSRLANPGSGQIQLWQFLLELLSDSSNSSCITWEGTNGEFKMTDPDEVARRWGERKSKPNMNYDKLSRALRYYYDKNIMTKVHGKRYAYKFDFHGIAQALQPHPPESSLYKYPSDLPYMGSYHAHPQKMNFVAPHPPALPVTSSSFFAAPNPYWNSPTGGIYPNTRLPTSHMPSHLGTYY
Particulars: protein: recombinant; tags: N-terminal GST; dsDNA, one strand shown. Summed up: as §1

In experiment [5] the target is ELF1 (Homo sapiens, UniProt P32519 1-619). Particulars: protein: recombinant; tags: N-terminal GST; dsDNA, one strand shown. Summed up:
as §1

Experiment [6] addresses T5, EHF (Homo sapiens, UniProt Q9NZC4 1-300).
T5 sequence: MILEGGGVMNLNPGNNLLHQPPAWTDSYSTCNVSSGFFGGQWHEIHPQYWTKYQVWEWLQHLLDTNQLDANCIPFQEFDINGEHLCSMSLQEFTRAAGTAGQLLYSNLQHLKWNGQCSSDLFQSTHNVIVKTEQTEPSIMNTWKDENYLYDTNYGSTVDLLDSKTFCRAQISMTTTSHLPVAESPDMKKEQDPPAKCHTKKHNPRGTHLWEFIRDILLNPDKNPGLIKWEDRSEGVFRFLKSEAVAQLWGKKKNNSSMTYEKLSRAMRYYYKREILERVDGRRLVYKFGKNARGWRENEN
Particulars: protein: recombinant; tags: N-terminal GST; dsDNA, one strand shown. Summed up: as §1

The target in experiment [7] is SPIB (Homo sapiens, UniProt Q01892 1-262). Particulars: protein: recombinant; tags: N-terminal GST; dsDNA, one strand shown. Summed up:
as §1

Experiment [8] concerns the target T6, ELK3 (Homo sapiens, UniProt P41970 1-407).
T6 sequence: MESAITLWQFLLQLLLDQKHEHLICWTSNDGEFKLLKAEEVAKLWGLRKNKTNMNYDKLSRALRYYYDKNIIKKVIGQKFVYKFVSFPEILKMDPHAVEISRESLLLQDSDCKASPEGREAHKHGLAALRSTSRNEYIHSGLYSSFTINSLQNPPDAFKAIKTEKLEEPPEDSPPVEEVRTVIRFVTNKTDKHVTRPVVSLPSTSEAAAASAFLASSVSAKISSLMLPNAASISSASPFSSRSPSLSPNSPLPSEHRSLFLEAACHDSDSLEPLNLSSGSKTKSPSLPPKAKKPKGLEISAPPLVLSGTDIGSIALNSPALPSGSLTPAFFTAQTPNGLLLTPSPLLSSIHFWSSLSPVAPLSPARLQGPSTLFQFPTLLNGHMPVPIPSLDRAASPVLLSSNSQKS
Particulars: protein: recombinant; tags: N-terminal GST; dsDNA, one strand shown. The method in brief:
as §1

The target in experiment [9] is T7, FEV (Homo sapiens, UniProt Q99581 1-238).
T7 sequence: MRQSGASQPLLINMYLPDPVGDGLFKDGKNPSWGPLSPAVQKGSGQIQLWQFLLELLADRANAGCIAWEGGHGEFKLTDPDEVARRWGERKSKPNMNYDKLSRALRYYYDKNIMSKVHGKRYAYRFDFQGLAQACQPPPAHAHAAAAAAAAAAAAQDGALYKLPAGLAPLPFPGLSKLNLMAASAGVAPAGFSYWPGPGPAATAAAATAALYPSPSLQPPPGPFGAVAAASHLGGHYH
Particulars: protein: recombinant; tags: N-terminal GST; dsDNA, one strand shown. Summed up:
as §1

The target in experiment [10] is HSF1 (Homo sapiens, UniProt Q00613 1-529). Particulars: protein: recombinant; tags: N-terminal GST; chain copies: 3; dsDNA, one strand shown. The method in brief: as §1
In experiment [11] the target is ELF4 (Homo sapiens, UniProt Q99607 1-663). Particulars: protein: recombinant; tags: N-terminal GST; dsDNA, one strand shown. The method in brief:
as §1

Chain of HSF1 (Q00613 whole entry): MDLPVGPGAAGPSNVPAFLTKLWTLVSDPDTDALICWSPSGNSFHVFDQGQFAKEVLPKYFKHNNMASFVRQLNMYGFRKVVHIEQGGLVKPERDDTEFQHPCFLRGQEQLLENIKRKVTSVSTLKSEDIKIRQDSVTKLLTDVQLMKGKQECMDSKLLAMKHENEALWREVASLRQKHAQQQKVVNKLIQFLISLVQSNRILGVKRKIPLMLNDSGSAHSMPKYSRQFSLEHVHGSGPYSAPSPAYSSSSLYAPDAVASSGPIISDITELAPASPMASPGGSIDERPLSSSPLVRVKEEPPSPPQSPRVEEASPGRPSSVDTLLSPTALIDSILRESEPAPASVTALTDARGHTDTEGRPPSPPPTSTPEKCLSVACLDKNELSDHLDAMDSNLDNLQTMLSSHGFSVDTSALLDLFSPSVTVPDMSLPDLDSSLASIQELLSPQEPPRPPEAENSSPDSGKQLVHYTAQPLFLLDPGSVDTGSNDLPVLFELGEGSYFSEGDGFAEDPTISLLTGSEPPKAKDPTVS
Chain of ELF4 (Q99607 whole entry): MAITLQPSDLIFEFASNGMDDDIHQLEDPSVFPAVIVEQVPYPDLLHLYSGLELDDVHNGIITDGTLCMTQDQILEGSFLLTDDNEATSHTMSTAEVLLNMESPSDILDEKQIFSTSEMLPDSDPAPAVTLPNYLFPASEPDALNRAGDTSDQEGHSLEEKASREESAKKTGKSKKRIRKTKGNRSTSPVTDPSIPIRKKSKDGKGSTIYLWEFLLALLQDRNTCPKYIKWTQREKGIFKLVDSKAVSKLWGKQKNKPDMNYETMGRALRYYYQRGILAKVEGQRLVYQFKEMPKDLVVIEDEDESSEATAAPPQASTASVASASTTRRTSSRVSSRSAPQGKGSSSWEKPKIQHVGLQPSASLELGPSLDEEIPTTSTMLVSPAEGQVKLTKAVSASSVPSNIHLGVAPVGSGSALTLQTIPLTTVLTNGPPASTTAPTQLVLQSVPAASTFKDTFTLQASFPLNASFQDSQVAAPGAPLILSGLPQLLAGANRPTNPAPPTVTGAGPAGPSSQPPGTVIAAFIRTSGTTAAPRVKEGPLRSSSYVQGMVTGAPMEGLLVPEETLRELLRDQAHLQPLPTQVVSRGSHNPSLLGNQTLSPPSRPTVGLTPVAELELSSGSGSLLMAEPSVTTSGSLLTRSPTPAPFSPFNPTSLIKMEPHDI
Chain of ELF1 (P32519 whole entry): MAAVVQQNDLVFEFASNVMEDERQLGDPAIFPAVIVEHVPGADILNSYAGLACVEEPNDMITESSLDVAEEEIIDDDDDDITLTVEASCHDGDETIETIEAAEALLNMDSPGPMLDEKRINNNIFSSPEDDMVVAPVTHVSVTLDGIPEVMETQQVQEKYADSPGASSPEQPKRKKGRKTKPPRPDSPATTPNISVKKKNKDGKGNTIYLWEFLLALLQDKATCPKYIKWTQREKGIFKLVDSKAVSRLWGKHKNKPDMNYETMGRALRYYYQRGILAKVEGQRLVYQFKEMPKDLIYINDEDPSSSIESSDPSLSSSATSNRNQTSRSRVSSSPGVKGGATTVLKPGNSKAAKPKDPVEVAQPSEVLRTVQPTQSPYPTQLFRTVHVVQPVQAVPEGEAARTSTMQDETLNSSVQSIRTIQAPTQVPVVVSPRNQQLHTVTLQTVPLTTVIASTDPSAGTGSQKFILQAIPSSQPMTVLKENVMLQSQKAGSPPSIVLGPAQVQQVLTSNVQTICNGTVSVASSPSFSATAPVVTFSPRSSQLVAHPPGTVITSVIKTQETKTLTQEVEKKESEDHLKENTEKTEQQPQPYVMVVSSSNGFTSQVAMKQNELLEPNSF
Chain of SPIB (Q01892 whole entry): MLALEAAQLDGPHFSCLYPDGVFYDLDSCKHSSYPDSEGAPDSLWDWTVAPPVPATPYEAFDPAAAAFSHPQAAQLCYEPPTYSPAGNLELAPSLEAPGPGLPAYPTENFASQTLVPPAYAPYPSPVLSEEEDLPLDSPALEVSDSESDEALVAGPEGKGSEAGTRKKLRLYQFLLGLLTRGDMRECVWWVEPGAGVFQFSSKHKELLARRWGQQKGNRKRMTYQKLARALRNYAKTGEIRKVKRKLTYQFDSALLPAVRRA

GATCCA: the binding signal in experiment [1] is 1.01 fold enrichment (6-mer frequency, TF over GST control); in experiment [2], 1.08 fold enrichment (6-mer frequency, TF over GST control); in experiment [3], 1.16 fold enrichment (6-mer frequency, TF over GST control); in experiment [4], 1.03 fold enrichment (6-mer frequency, TF over GST control); in experiment [5], 1.04 fold enrichment (6-mer frequency, TF over GST control); in experiment [6] it was 1.07 fold enrichment (6-mer frequency, TF over GST control). Besides, the binding signal in [7] was 1.08 fold enrichment (6-mer frequency, TF over GST control); in experiment [8], 1.02 fold enrichment (6-mer frequency, TF over GST control); in experiment [9] it was 1.07 fold enrichment (6-mer frequency, TF over GST control); in experiment [10], 1.21 fold enrichment (6-mer frequency, TF over GST control); in experiment [11] it was 1.05 fold enrichment (6-mer frequency, TF over GST control).

The record behind these values is PMC7862700, “An all-to-all approach to the identification of sequence-specific readers for epigenetic DNA modifications on cytosine”.
